Data on 18 molecules can be found in PubChem BioAssay AID493168 (National Center for Advancing Translational Sciences (NCATS), 2011).

Results filed as inconclusive are left out. Entries that show only a call come without a potency. Active and inactive are the calls of the source. Calls come from the whole dose curve; as a rule, active = well fitted inhibition curve with a large enough effect; inconclusive = small, poorly fitted or top-dose-only effect, or effect the other way; inactive = flat fitted curve, though single readings scatter.
Potency is the fitted concentration of half-maximal effect.

Ubiquitin carboxyl-terminal hydrolase 2 (Homo sapiens), sequence (O75604 whole entry, looked up): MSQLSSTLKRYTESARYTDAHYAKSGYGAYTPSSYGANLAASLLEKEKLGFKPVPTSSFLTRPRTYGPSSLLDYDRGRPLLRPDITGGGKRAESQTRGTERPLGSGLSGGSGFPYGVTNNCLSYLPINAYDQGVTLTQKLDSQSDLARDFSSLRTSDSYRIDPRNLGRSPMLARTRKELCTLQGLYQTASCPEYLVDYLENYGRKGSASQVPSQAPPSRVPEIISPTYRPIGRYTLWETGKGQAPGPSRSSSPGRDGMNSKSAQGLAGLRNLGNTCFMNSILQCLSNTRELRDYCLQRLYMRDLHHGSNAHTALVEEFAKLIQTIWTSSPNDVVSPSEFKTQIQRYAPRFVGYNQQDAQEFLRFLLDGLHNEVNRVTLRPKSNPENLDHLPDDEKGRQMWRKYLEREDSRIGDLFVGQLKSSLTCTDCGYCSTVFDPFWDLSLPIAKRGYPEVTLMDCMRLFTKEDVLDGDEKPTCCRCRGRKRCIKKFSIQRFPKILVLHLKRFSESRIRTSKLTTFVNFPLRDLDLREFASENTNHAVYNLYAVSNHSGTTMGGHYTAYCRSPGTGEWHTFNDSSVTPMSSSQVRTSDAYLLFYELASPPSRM

The assay concerns the target Ubiquitin carboxyl-terminal hydrolase 2 (Homo sapiens) (UniProt O75604). In words: Confirmation Assay for Inhibitors of Ubiquitin-specific Protease USP2a Using CHOP2 as the Reporter. Note: nearly all actives have a fitted effect of over 55% in size. The conditions noted are these: USP2 core, Ub-CHOP2 coupled reporter fluorescence; series mostly up to 38.3 µM. The procedure, abridged: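 Ub-CHOP2 cleavage coupled to reporter activation was read by fluorescence after 60 min at RT, with 25 nM final Ub-CHOP2 and substrate. Enzyme (10 nM final USP2 core) first sat 30 min with compound; data were normalized to NEM and fitted to concentration-response curves.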
`CC1=C(C(=O)OC(C)C)C(C)C(C(=O)OC(C)C)=C(C)N1`: the Potency result is “inactive”.

As for `O=C(Oc1ccccc1C(=O)Nc1ccccc1)c1ccccc1Br`, the Potency result was “inactive”.

Take `O=C(COC(=O)c1cc(-c2ccc(Cl)s2)nc2ccccc12)NCc1ccco1`: the Potency was 18.5 µM (active).

Turning to `Cc1c2c(=O)n(-c3nc4ccccc4s3)nc-2cc(O)n1Cc1ccccc1`, the Potency entry is “inactive”.

`Cc1ccc(/C=N/NC(=O)c2cc(-c3ccc(C)o3)[nH]n2)cc1`: the Potency entry is “inactive”.

Consider `CC(C)(C)[C@H]1COC(=O)[C@@H](Cc2ccc(F)cc2)C/C=C\C[C@@H](CC(=O)N[C@H](CO)Cc2ccccc2)C(=O)N1`, for which the Potency result was “inactive”.

On to `Cc1ccc(C)n1NC(=O)c1ccccc1O`, for which the Potency result was “inactive”.

In the case of `O=C(c1ccccc1)N1CCN(C2C3CC4CC(C3)CC2C4)CC1` (stereo not drawn), the Potency result was “inactive”.

Consider `CC(=O)c1ccc(Nc2ncnc3c2oc2ccccc23)cc1`, for which the Potency entry is “inactive”.

Regarding `O=C(CCN1C(=O)/C(=C\c2ccco2)SC1=S)Nc1ccc(C(=O)O)c(O)c1`, the Potency was 13.1 µM (active).

As to `O=C(Cn1nc(-c2cccs2)ccc1=O)Nc1ccc(Br)cc1`, the Potency result is “inactive”.

As to `COCCNCC(=O)N1CCCCCC1`, the Potency entry is “inactive”.

As to `Cc1[nH]c2ccccc2c1C(c1ccccn1)c1c(C)[nH]c2ccccc12`, the Potency result was “inactive”.

Take `Cc1ccc(C(=O)COC(=O)CNC(=O)CN2C(=O)c3ccccc3C2=O)cc1`: the Potency entry is “inactive”.

Regarding `O=C(CSc1nc2ccccc2s1)NCCCN1CCOCC1`, the Potency entry is “inactive”.

For the molecule `OCCN(Cc1ccccc1)c1ncnc2sccc12`, the Potency entry was “inactive”.

As to `CCn1c2ccccc2c2nc3ccccc3nc21`, the Potency result was “inactive”.

Regarding `COc1cc(C(=O)OC2CCCCC2=O)cc(OC)c1C` (stereo not drawn), the Potency was 11.7 µM (active).
